This is an account of results in the supplement of paper PMC10338343.

± gives the standard deviation. Over roughly 6,600 sequences, “pre-steady-state target cleavage rate” has its median near 0.07; the highest 2% begin near 0.72. The entries come from a sample that favours the highest values as a whole.

The assay has as its system MIWI (PIWIL1) piRISC loaded with Kctd7 piRNA (30 nt). Kind of assay: pre-steady-state target cleavage rate (min^-1); MIWI and MILI are mouse PIWI proteins and EfPiwi is from a freshwater sponge; tags in brackets are library labels; higher = faster piRNA-guided slicing of the target. To be noted: guide: Kctd7 piRNA 5'p-UGUUAAUCUCUCAGAGAAGGUGACAGUGAU; auxiliary factor: 500 nM mouse GTSF1. On the procedure:
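Cleave-'n-Seq: a library of target RNAs (target site embedded in constant flanks, ACAGCATTCCGCGTTAGTGATATCCG... 5' flank; DNA-blocked outside the site) at 0.1 nM was incubated with 1 nM active mouse MILI or MIWI piRISC (synthetic 5'-monophosphorylated piRNA guide) with or without 500 nM mouse GTSF1 at 33 °C for 1 min to 16 h. Uncleaved targets were sequenced and normalised to non-target controls, and the pooled three trials were fitted to a burst-and-steady-state model to give the pre-steady-state cleavage rate (min^-1; k3 is constrained to at most 1e-4). Sequence is the target site only; target names encode pairing extent (gX:gY) and contiguous / 1-mismatch / 2-mismatch / bulge geometry. Fits with R² ≤ 0 are excluded.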
In the case of AUCAGUGUCACCUUGUCUGAGAGAUUAACA, the “pre-steady-state target cleavage rate” value was 0.209 ± 0.029.
The value for UACACACUCACCUUCUCUGAGAGAUUAACA was 0.568 ± 0.044; that for UACGCUGUCACCUUCUCUGAGAGAUUAACA was 0.745 ± 0.038; that for UACACUGCCACCUUCUCUGAGAGAUUAACA was 0.613 ± 0.035.
The value for UAGAGCUGUCACCUUCUCUGAGAGAUUAACA was 0.706 ± 0.047.
On to UAGUGACAGUCCUUCUCUGAGAGUAUUAACA, for which the “pre-steady-state target cleavage rate” value was determined as 0.0116 ± 0.0023.
The value for UAGACUUCACCUUCUCUGAGAGAUUAACA was 0.576 ± 0.04; that for AUCUCUGUCACCUACUCUGAGAGAUUAACA was 0.627 ± 0.042; that for UAGUCUGUCACCUCCUCUGAGAGAUUAACA was 0.726 ± 0.038.
Under UAGUGACAGUCCUUCUCUGAGGGAUUAACA stands 0.0348 ± 0.0076.
The value for UUGACUGUCACCAUCUCUGAGAGAUUAACA was 0.756 ± 0.044; that for UAGUGUGUCACCUUCUCUGAGACAUUUACA was 0.028 ± 0.0097.
As to UAGACUCGUCACCUUCUCUGAGAGAUUAACA, the “pre-steady-state target cleavage rate” value amounted to 0.687 ± 0.041.
Turning to UUCACUGUCACCUUCUCUGAAGAGAUUAACA, the “pre-steady-state target cleavage rate” value stood at 0.019 ± 0.0081.
As to UAGACUGUCACCUGUCUCUGAGAGAUUAACA, the “pre-steady-state target cleavage rate” value worked out at 0.561 ± 0.036.
Consider UAGUGACAGUCCUUCUCUGAGACAUUAACA, for which the “pre-steady-state target cleavage rate” value turned out to be 0.0121 ± 0.0033.
The value for UACACUGGCACCUUCUCUGAGAGAUUAACA was 0.453 ± 0.12.
With AUCUCUGUCACCUUCUCAGAGAGAUUAACA, the “pre-steady-state target cleavage rate” value turned out to be 0.245 ± 0.024.
Under UUCUGAGUCACCUUCUCUGAGAGAUUAACA stands 0.657 ± 0.059; under AUCGACUGUCACCUUCUCUGAGAGAUUAACA, 0.821 ± 0.059.
As for UUCACUGUUACCUUCUCUGAGAGAUUAACA, the “pre-steady-state target cleavage rate” value was found to be 0.342 ± 0.032.
In the case of UAGUGACUCACCUUCUCUGAGUGAUAAACA, the “pre-steady-state target cleavage rate” value was 0.0392 ± 0.007.
Turning to ACCACUGUCACCUUCUCUGAGAGAUUAACA, the “pre-steady-state target cleavage rate” value stood at 0.715 ± 0.039.
Consider UAGUGACUCACCUUCUCUGAGAGAUAUACA, for which the “pre-steady-state target cleavage rate” value was 0.143 ± 0.019.
Turning to UUCACACUCACCUUCUCUGAGAGAUUUUGA, the “pre-steady-state target cleavage rate” value was 0.0972 ± 0.024.
The value for UAGUGUCUCACCUUCACUGAGAGAUUAACA was 0.276 ± 0.019.
With UAGUGUGUCACGAACUCUGAGAGAUUAACA, the “pre-steady-state target cleavage rate” value was 0.0752 ± 0.0083.
As to UAGUGACACACCUUCUGUGAGAGAUUAUGA, the “pre-steady-state target cleavage rate” value stood at 0.015 ± 0.007.
For the sequence UAGUGACUCACCUUCUCUGAUAGAUUAACA, the “pre-steady-state target cleavage rate” value came to 0.778 ± 0.035.
Under UAGACUGUCAGCUUCUCUGAGAGAUUAACA stands 0.753 ± 0.05.
Under UUGUCUGUCACCUUCUCUGAGAGAUUAACA stands 0.691 ± 0.031; under UACACUGUUACCUUCUCUGAGAGAUUAACA, 0.441 ± 0.024.
In the case of UACACUCUCACCAUCUCUGAGAGAUUAACA, the “pre-steady-state target cleavage rate” value worked out at 0.406 ± 0.028.
As for UACACUGUCACCUUCUCAGAGAGAAUAACA, the “pre-steady-state target cleavage rate” value came to 0.076 ± 0.021.
For AUCACCGUCACCUUCUCUGAGAGAUUAACA, the “pre-steady-state target cleavage rate” value worked out at 0.67 ± 0.026.
The value for UUUCACUGUCACCUUCUCUGAGAGAUUAACA was 0.415 ± 0.04.
UACACUGUCACUUCUCUGAGAGAUUAACA: the “pre-steady-state target cleavage rate” value came out at 0.577 ± 0.038.
The value for UAGACUGACACCUUCUCUGAGAGAUUAACA was 0.62 ± 0.035; that for UACACUGUCACCUUCUCUGAGUGAUUUACA was 0.0176 ± 0.0081.
Under AUCAGACUCACCUUCUCUGAGAGAUUAACA stands 0.726 ± 0.045; under UUGACUGUCACCUUCUCUGUGAGAUUAACA, 0.267 ± 0.011; under UAGACUGUCGCCUUCUCUGAGAGAUUAACA, 0.822 ± 0.064.
For AUCACUGUUCACCUUCUCUGAGAGAUUAACA, the “pre-steady-state target cleavage rate” value was 0.79 ± 0.046.
UACACUGUCGCCUUCUCUGAGAGAUUAACA: the “pre-steady-state target cleavage rate” value was determined as 0.708 ± 0.042.
Under UAGAGUGUCACCUUCUCUGAGAGAUAAACA stands 0.362 ± 0.038; under AUCACUUUCACCUUCUCUGAGAGAUUAACA, 0.622 ± 0.027.
Under UAGUGAGACACCUUCUCUGAGAGAUUAAGA stands 0.0909 ± 0.019.
UAGACUGUCACCAUCUCUGAGAGAUUAAGA: the “pre-steady-state target cleavage rate” value was 0.112 ± 0.018.
With UAGACUGUCACCUUCUCUGAGAGAUAAUGA, the “pre-steady-state target cleavage rate” value stood at 0.00696 ± 0.0033.
Consider AUCACUGUCACGUUCUCUCAGAGAUUAACA, for which the “pre-steady-state target cleavage rate” value was determined as 0.0868 ± 0.0082.
Under UAGUGACACACCUUCUCUGAAAGAUUAACA stands 0.384 ± 0.029; under UAGACUGUCAGCUUCUCUGAGAGAUUAAGA, 0.0909 ± 0.017; under UUCACAGUCACCUUCUCUGAGAGAUUAACA, 0.656 ± 0.027.
The value for UAGACUGUCACCUUCUCUGAGAGGAUUAACA was 0.369 ± 0.036; that for UUCAGACUCACCUUCUCUGAGAGAUUAACA was 0.472 ± 0.035.
Under AUCACUGUCACUCUUCUCUGAGAGAUUAACA stands 0.53 ± 0.035; under UUCACUGUACCUUCUCUGAGAGAUUAACA, 0.712 ± 0.036; under AUCACGUGUCACCUUCUCUGAGAGAUUAACA, 0.63 ± 0.03.
Consider UAGUGUGUCGACCUUCUCUGAGAGAUUAACA, for which the “pre-steady-state target cleavage rate” value was determined as 0.155 ± 0.017.
For UACGACUGUCACCUUCUCUGAGAGAUUAACA, the “pre-steady-state target cleavage rate” value was 0.746 ± 0.07.
With AUGAGUGUCACCUUCUCUGAGAGAUUAACA, the “pre-steady-state target cleavage rate” value is 0.706 ± 0.032.
With UAGUCUCGUCACCUUCUCUGAGAGAUUAACA, the “pre-steady-state target cleavage rate” value came out at 0.571 ± 0.025.
Under AUCACUGUCAACUUCUCUGAGAGAUUAACA stands 0.793 ± 0.045.
Under UUCACUGUGACCUUCUCUGAGAGAUAAACA stands 0.214 ± 0.023; under AUGCACUGUCACCUUCUCUGAGAGAUUAACA, 0.775 ± 0.056; under UAGACUGUUCACCUUCUCUGAGAGAUUAACA, 0.771 ± 0.043.
With AUCACUGUACACCUUCUCUGAGAGAUUAACA, the “pre-steady-state target cleavage rate” value is 0.8 ± 0.055.
UUCACUGUCUCCUUCUCUGAGAGAUUAUCA: the “pre-steady-state target cleavage rate” value was 0.231 ± 0.035.
In the case of UAGACUGUCACCGUUCUCUGAGAGAUUAACA, the “pre-steady-state target cleavage rate” value worked out at 0.625 ± 0.041.
Consider UUCACUGUCACCUUCUCCUGAGAGAUUAACA, for which the “pre-steady-state target cleavage rate” value was 0.795 ± 0.21.
The value for AUCUCUGUCACCUUCUCUGAGAGAUUUUGA was 0.191 ± 0.042; that for UAGUGACAGUGCUUCUCUGAGAGUUUAACA was 0.00896 ± 0.0024; that for UAGACACUCACCUUCUCUGAGAGAUUAUGA was 0.141 ± 0.031.
Under AUCACAGUCACGUUCUCUGAGAGAUUAACA stands 0.737 ± 0.026; under UACACAGUCACCAUCUCUGAGAGAUUAACA, 0.833 ± 0.045.
